# Bioassay records from PubChem BioAssay.
# Compounds with a hit are over-represented: about 6.6% of the library has one in this group of screens.
# HepG2 tox-1: kills HepG2 cells in TGF-b inhibitor counter-screen. HepG2 CAGA-GFP viability, ATP luminescence, 18 h. Potency, µM (series often up to 46.1 µM), most hits filed as cytotoxic. 0.76% of 410,000 active
#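 HepG2 CAGA-GFP cells (1000/well, DMEM with 1% FBS) received compound, then TGF-beta at 500 pg/mL final, and were incubated 18 hours at 37 degrees C. Viability was read by CellTiter-Glo luminescence. Media-only wells were set as complete cell-killing and DMSO as no toxicity.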
# KB-3-1 tox: KB-3-1 parental cell cytotoxicity. KB-3-1 viability, CellTiter-Glo ATP luminescence, 72 h. Potency, µM (series often up to 46.1 µM), most hits filed as cytotoxic. 1.4% of 400,000 active; note: nearly all actives have a fitted effect of over 60% in size
#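 Multi-concentration cytotoxicity screen in KB-3-1 cells grown in DMEM lacking phenol red with 10% FBS. After 72 h at 37 °C with compound, ATP-dependent luminescence was recorded.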
# KB-V1 cytotox: kills drug-selected multidrug resistant KB-V1 cells | KB-V1 MDR cells viability, CellTiter-Glo, 72 h | Potency, µM (highest dose often 46.1 µM), usual class: cytotoxic | 3.4% of 400,000 active | AID 1347076; note: nearly all actives have a fitted effect of over 60% in size
#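 Potencies derive from concentration-effect curves fitted to normalized luminescence (CellTiter-Glo) of KB-V1 cells treated for 72 h at 37 degrees C in phenol-red-free DMEM containing 10% FBS.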
# HT1080 IDH1KD tx: kills HT-1080 cells with IDH1 knockdown | AID 686971 | Potency, µM (highest dose often 46.1 µM), usual class: cytotoxic | 2% of 360,000 active | HT-1080 IDH1 knockdown viability, ATP luminescence, 48 h
#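 CellTiter-Glo luminescence after 48 h compound exposure at 37 degrees C of IDH1-knockdown HT-1080 cells in 5% FBS RPMI. %Activity scaled between DMSO wells and cell-free media wells, with curves fitted and assigned curve classes.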
# TGFb SMAD3 inh: inhibitors of TGF-b signaling. HepG2 CAGA-GFP TGF-b/SMAD3 reporter, GFP fluorescence, 18 h; TGF-beta stimulated, 500 pg/mL final. Potency, µM (doses to about 46.1 µM), most hits filed as inhibitors. 1.2% of 410,000 active. AID 588855; note: nearly all actives have a fitted effect of over 65% in size
#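 Cell-based qHTS in HEPG2 carrying a CAGA-GFP Smad reporter; compounds added before 500 pg/mL final TGF-beta, 18 h incubation at 37 degrees C, GFP fluorescence quantified per cell by imaging cytometry.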
# HT1080-NT tox: kills 2HG-producing HT-1080-NT fibrosarcoma cells; Potency, µM (doses to about 46.1 µM), hits mostly cytotoxic; 1.6% of 360,000 active; HT-1080-NT fibrosarcoma viability, CellTiter-Glo ATP luminescence, 48 h;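 note: NT is the 2HG producing partner of a matched IDH1 knockdown line; nearly all actives have a fitted effect of over 55% in size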
#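 A 48-hour cytotoxicity screen used HT-1080-NT cells plated 2 hours before compound delivery. ATP-based CellTiter-Glo luminescence measured viability, normalized to DMSO and no-cell controls.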
# TGFb confirm: TGF-b pathway inhibition, cherry-pick retest. shares compounds with TGFb SMAD3 inh. HepG2 CAGA-GFP TGF-b reporter, GFP fluorescence, 18 h; cells stimulated with TGF-beta, 500 pg/mL. Potency, µM (titrated, usually from 46.1 µM), hits mostly inhibitors. 63% of 1,600 active; note: nearly all actives have a fitted effect of over 65% in size
# HepG2 tox-2: counter-screen for TGF-b inhibitors: cytotoxicity in HepG2 cells | shares compounds with TGFb SMAD3 inh | HepG2 CAGA-GFP viability, ATP luminescence, 18 h; cells stimulated with TGF-beta, 500 pg/mL | Potency, µM (series often up to 46.1 µM), most hits filed as inhibitors | 27% of 1,600 active | AID 720535; note: nearly all actives have a fitted effect of over 70% in size
# CCL64 TGFb inh: blocks TGF-b signaling in CCL64 reporter cells | shares compounds with TGFb SMAD3 inh | CCL64 CAGA-GFP reporter, TGF-b stimulated, GFP fluorescence, 18 h | Potency, µM (titrated, usually from 46.1 µM), most hits filed as inhibitors | 41% of 1,600 active; note: nearly all actives have a fitted effect of over 65% in size
# TGFb COP inh: validation of TGF-b inhibitors in HepG2 COP promoter reporter; shares compounds with TGFb SMAD3 inh; HepG2 COP-GFP TGF-b reporter, GFP fluorescence, 18 h; cells stimulated by added recombinant TGF-beta; Potency, µM (doses to about 46.1 µM), hits mostly inhibitors; 3% of 1,600 active; AID 720537; note: nearly all actives have a fitted effect of over 70% in size
# A number is an active result; 0 = inactive; ? = inconclusive; - = no result shown. Calls come from the whole dose curve; as a rule, active = well fitted curve in the direction sought with a large enough effect; inconclusive = small, poorly fitted or top-dose-only effect, or another doubt; inactive = no such curve, though single readings can be large; an effect the other way counts as inactive or inconclusive.
SMILES,HepG2 tox-1,KB-3-1 tox,KB-V1 cytotox,HT1080 IDH1KD tx,TGFb SMAD3 inh,HT1080-NT tox,TGFb confirm,HepG2 tox-2,CCL64 TGFb inh,TGFb COP inh
Cc1ccc(C(C)C)cc1NC(=O)Nc1ccc([N+](=O)[O-])cc1,0,?,0,0,7.9µM,0,?,?,18µM,0
Cc1ccc(C2=Nc3ccccc3N(CC(=O)Nc3ccccc3F)C(=O)C2)cc1C,0,0,?,-,0,-,-,-,-,-
Cc1ccc(CCNC(=O)c2cnc3c(C)cccn3c2=O)cc1,0,0,0,-,0,-,-,-,-,-
CCN(CC)S(=O)(=O)c1cccc(C(=O)N[C@H](C(=O)Nc2nc3ccc(F)cc3s2)C(C)C)c1,0,15µM,5.8µM,?,7.9µM,0,4.1µM,?,?,0
COc1ccc(NCc2nc3ccccc3n2CCOc2ccc(C)cc2)cc1,0,?,?,?,14µM,18µM,13µM,?,8.2µM,0
CCc1ccc(-n2nc(C)c3c(C)cc(=O)n(CC(=O)NCc4ccc(C)cc4)c32)cc1,0,0,0,-,0,-,-,-,-,-
COc1ccc(Cl)cc1NC(=O)CN1CCc2ccccc21,0,0,?,0,0,0,-,-,-,-
COc1ccc(CNC(=O)C[C@H]2C[C@H](C(=O)N(C(C)C)C(C)C)[C@@]3(C)c4[nH]c5ccc(Cl)cc5c4CCN3C2=O)cc1OC,0,0,0,0,14µM,0,8.2µM,?,?,0
CN(CC(=O)N1CCN(Cc2ccccc2)CC1)C(=O)Cc1cccc2ccccc12,0,0,0,0,14µM,0,?,0,0,0
Cc1ccc(C(=O)N2CCN(Cc3ccccc3)CC2)o1,0,0,0,0,0,0,-,-,-,-
COc1cccc(Cl)c1NC(=O)N1CCN(c2cc(C)nc3ccccc23)CC1,0,0,?,?,13µM,0,0,?,?,0
COc1ccc(CCNc2c3ccccc3nc3ccccc23)cc1OC,0,?,?,?,16µM,21µM,15µM,21µM,26µM,0
COc1cccc(Cn2cnc(-c3ccccc3OC)c2-c2cccnc2)c1,-,0,0,0,-,?,-,-,-,-
Cc1ccc(C2(c3ccc(C)cc3)CC2C(=O)Nc2ccc([N+](=O)[O-])cc2O)cc1 (stereo not drawn),11.2µM,?,14.6µM,16.4µM,3.98µM,20.6µM,5.8µM,8.2µM,7.31µM,?
c1ccc(-c2nc3nonc3nc2-c2ccccc2)cc1,10µM,0,?,?,8.9µM,0,15µM,?,?,?
COc1ccc(/C=C2/NC(=O)N(Cc3ccccc3F)C2=O)cc1OC,0,0,0,0,0,0,-,-,-,-
O=c1c2ccccc2c(=O)n(Cc2ccccc2)n1Cc1ccccc1,0,0,?,0,11.2µM,0,?,0,18.4µM,?
Cc1ccc(Cn2ccc(NC(=O)c3noc4c3CCCC4)n2)cc1,0,0,0,0,0,0,-,-,-,-
CC(=O)Oc1ccc(N(C(C)=O)S(=O)(=O)c2cccs2)c2ccccc12,0,0,?,17.8µM,10µM,?,?,0,?,0
Cc1nn2c(NCc3ccccn3)c3c(nc2c1-c1ccccc1)CCC3,0,?,9.2µM,0,11.2µM,0,?,?,?,0
CCc1nc(Nc2cccc(OC)c2)c2oc3ccccc3c2n1,0,0,0,0,0,0,-,-,-,-
NS(=O)(=O)c1ccc(CCNC(=O)COC(=O)C2COc3ccccc3O2)cc1 (stereo not drawn),0,0,0,0,0,0,-,-,-,-
CCSc1nsc(NC(=O)Nc2cccc(F)c2)n1,0,?,?,6.5µM,7.1µM,12µM,7.3µM,6.5µM,?,0
Cc1ccc(C2CC(=O)C=C(NCC(C)C)C2)cc1 (stereo not drawn),0,?,?,0,0,0,-,-,-,-
COc1ccc(-c2nc3sc(CCNC(=O)C(=O)Nc4ccc(C)c(F)c4)c(C)n3n2)cc1,0,-,-,-,0,-,-,-,-,-
SMILES,HepG2 tox-1,KB-3-1 tox,KB-V1 cytotox,HT1080 IDH1KD tx,TGFb SMAD3 inh,HT1080-NT tox,TGFb confirm,HepG2 tox-2,CCL64 TGFb inh,TGFb COP inh
O=C(Nc1ccc(Cl)cc1)/C(=C/c1cccc(O)c1)c1nc2ccccc2s1,0,2.91µM,?,4.11µM,2.82µM,4.61µM,8.2µM,13µM,4.11µM,0
CSCCOC(=O)C1=C(C)NC(=O)NC1c1ccc2c(c1)OCO2 (stereo not drawn),0,0,0,0,0,0,-,-,-,-
O=C(Nc1ccc(F)c(Cl)c1)C1Cc2c(-c3ccc(Cl)cc3)ccnc2O1 (stereo not drawn),0,?,?,?,15.8µM,?,10.3µM,?,18.4µM,0
C1=C[C@H]2CCCN3CC[C@@H]([C@@H]2[C@]32CO2)[C@H]1CCOCc1ccccc1,-,0,0,0,-,0,-,-,-,-
N#Cc1ccc(-c2cccs2)nc1SCc1ccc(Cl)cc1Cl,0,0,0,-,0,-,-,-,-,-
COc1ccc(-c2cc(C(=O)N3CCCCCC3)c3ccccc3n2)cc1OC,0,0,0,0,0,0,-,-,-,-
C=CCn1c(=N)n(CC(=O)c2cccc([N+](=O)[O-])c2)c2ccccc21,0,0,0,0,0,0,-,-,-,-
Cc1noc2ncnc(Oc3cc(Cl)ccc3Cl)c12,0,0,0,0,?,?,18µM,?,?,0
Cc1ccc(NC(=O)c2ccc([N+](=O)[O-])s2)cc1S(=O)(=O)N1CCOCC1,0,18.4µM,0,20.6µM,7.08µM,?,6.51µM,?,?,0
CCCCCCCN(c1ccccc1)[C@@H]1C[C@H]2CCCC(=O)N3CC[C@@H](C1)[C@@H]23,11µM,?,?,0,10µM,0,?,?,21µM,21µM
O=C(c1cc(-n2cnnc2)ccc1Cl)N1CCN(c2nc(-c3ccccc3)cs2)CC1,0,20.6µM,0,?,11.2µM,?,8.2µM,0,?,0
